Data on 60 molecules can be found in PMC4336329 (PLoS ONE, 2015).

About 14,000 (4.5%) of roughly 310,000 compounds showed an effect of 50% or more. Effects have a minus sign here. The sample holds strong results, similar compounds and a random draw of the others, so the mix is not that of the screen.
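Note: peak tail current of the secondary pulse compared with the same well before compound.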

For the test, the target named is human ether-à-go-go-related gene (hERG) potassium channel (human, UniProt Q12809). In words: primary screen, population patch clamp on CHO cells stably expressing hERG; higher = less effect of the substance.
Chain of human ether-à-go-go-related gene (hERG) potassium channel (Q12809 whole entry, looked up): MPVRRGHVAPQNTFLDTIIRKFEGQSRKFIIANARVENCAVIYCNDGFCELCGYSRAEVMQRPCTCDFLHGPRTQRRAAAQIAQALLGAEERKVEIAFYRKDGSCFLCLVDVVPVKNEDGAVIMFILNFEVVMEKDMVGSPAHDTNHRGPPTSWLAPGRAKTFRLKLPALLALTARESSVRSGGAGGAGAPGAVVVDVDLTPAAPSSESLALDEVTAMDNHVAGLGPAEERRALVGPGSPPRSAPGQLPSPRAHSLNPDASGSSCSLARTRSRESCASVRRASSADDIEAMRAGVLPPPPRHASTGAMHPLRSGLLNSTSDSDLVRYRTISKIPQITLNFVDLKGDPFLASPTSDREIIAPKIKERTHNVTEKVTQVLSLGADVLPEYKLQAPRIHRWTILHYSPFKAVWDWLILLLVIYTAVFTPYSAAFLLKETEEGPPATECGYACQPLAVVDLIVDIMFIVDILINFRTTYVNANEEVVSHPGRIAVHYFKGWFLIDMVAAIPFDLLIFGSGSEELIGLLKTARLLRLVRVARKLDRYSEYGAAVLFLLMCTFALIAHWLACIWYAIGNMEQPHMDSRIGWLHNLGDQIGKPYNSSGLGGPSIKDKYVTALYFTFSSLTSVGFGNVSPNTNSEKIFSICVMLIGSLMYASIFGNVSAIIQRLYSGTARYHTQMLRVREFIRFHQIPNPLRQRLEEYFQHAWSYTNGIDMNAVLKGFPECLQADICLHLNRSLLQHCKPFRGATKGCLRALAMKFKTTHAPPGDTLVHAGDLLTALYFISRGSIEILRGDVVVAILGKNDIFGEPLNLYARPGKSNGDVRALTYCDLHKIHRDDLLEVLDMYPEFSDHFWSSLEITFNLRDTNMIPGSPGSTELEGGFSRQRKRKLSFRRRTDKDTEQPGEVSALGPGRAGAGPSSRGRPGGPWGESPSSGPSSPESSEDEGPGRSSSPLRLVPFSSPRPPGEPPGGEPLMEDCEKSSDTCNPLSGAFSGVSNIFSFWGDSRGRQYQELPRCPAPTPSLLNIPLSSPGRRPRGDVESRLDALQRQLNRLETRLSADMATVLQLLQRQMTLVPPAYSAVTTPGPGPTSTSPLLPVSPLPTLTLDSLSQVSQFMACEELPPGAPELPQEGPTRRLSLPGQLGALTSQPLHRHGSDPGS
Turning to `O=C(CSc1nnc(-c2cccnc2)o1)N1CCCCC1`, the “hERG current change (%, negative = inhibition) at 10uM” value was 9.4%.

`COc1ccc(Cn2nnnc2C(c2cc3ccc(OC)cc3[nH]c2=O)N2CCCCCC2)cc1` (stereo not drawn): the “hERG current change (%, negative = inhibition) at 10uM” value came out at -13.6%.

As for `N#CC1(NC(=O)CSc2nnc(C3CC3)n2C2CC2)CCCCC1`, the “hERG current change (%, negative = inhibition) at 10uM” value is -8.52%.

Turning to `Cc1nc(=S)c2c([nH]1)-c1ccccc1CC21CCCCC1`, the “hERG current change (%, negative = inhibition) at 10uM” value is 10.8%.

As to `CCCOc1cc(C)c(S(=O)(=O)NC2CC(C)(C)NC(C)(C)C2)cc1C`, the “hERG current change (%, negative = inhibition) at 10uM” value is -15%.

Take `Cc1ccc(Cl)cc1N1CCN(Cc2nnnn2Cc2ccco2)CC1`: the “hERG current change (%, negative = inhibition) at 10uM” value came out at -37.9%.

Take `O=C(COC(=O)CCCc1c[nH]c2ccccc12)Nc1ccc2c(c1)OCO2`: the “hERG current change (%, negative = inhibition) at 10uM” value is listed as 15.1%.

In the case of `CCn1c(=O)c(C(=O)CN2CCN(Cc3ccc4c(c3)OCO4)CC2)c(N)n(Cc2ccccc2)c1=O`, the “hERG current change (%, negative = inhibition) at 10uM” value is given as -72%.

On to `CCN(CC)S(=O)(=O)c1ccc2c(c1)oc(=O)n2CC(=O)N(C)C1CCCCC1`, for which the “hERG current change (%, negative = inhibition) at 10uM” value is reported as -11.9%.

For `Cc1ccc(N2CC(C(=O)OCc3nc(N)nc(Nc4ccccc4C)n3)CC2=O)cc1` (stereo not drawn), the “hERG current change (%, negative = inhibition) at 10uM” value amounted to -32.8%.

Consider `N#CCCN(CC(=O)O)S(=O)(=O)c1ccccc1`, for which the “hERG current change (%, negative = inhibition) at 10uM” value is listed as 5.74%.

Take `O=C(c1cnc2nc3ccccc3n2c1)c1cc(F)ccc1O`: the “hERG current change (%, negative = inhibition) at 10uM” value is reported as 2.44%.

In the case of `O=[N+]([O-])c1ccccc1/C=C/C=N/Nc1ccc(S(=O)(=O)Nc2ccc(Cl)cc2)cc1[N+](=O)[O-]`, the “hERG current change (%, negative = inhibition) at 10uM” value is 20.8%.

In the case of `Cc1ccc(-n2c(SCC(=O)N3CCOCC3)nnc2-c2ccncc2)cc1C`, the “hERG current change (%, negative = inhibition) at 10uM” value is -10.6%.

Regarding `CN(C)c1ccc(S(=O)(=O)N2CCCCC2)cc1NC(=O)CCNC(=O)c1ccc(Cl)cc1`, the “hERG current change (%, negative = inhibition) at 10uM” value amounted to -27.4%.

Regarding `CCOC(=O)C(C(=O)OCC)C(C)(C)/C(C)=N\Nc1ccc([N+](=O)[O-])cc1[N+](=O)[O-]`, the “hERG current change (%, negative = inhibition) at 10uM” value is given as -40.8%.

Consider `Cc1nonc1OC(C)CNCCNc1ccc([N+](=O)[O-])cc1.Cl` (stereo not drawn), for which the “hERG current change (%, negative = inhibition) at 10uM” value was -55.2%.

As to `Cc1[nH]c2c(Cl)cccc2c(=O)c1CN1CCCC1`, the “hERG current change (%, negative = inhibition) at 10uM” value is reported as -10.6%.

With `CCOC(=O)C1=C(COC(=O)CCOc2ccccc2C)NC(=O)NC1C` (stereo not drawn), the “hERG current change (%, negative = inhibition) at 10uM” value came to -28.4%.

`COc1ccccc1C(c1nnnn1C(C)C)N1CCN(C(=O)c2ccco2)CC1` (stereo not drawn): the “hERG current change (%, negative = inhibition) at 10uM” value was 1.24%.

In the case of `CCOC(=O)CN(C#N)c1nc(C)cc(C)n1`, the “hERG current change (%, negative = inhibition) at 10uM” value worked out at -7.84%.

In the case of `CCn1cc(C(=O)N2CCN(c3ccccn3)CC2)c(=O)c2cc(S(=O)(=O)N3CCC(C)CC3)ccc21`, the “hERG current change (%, negative = inhibition) at 10uM” value is -55.9%.

With `Cc1c(NC(=O)c2ccc([N+](=O)[O-])o2)cccc1-c1nc2ncccc2o1`, the “hERG current change (%, negative = inhibition) at 10uM” value was -11.8%.

`O=C(C1CCN(S(=O)(=O)c2cnc[nH]2)CC1)N1CCN(c2ccc([N+](=O)[O-])cc2)CC1`: the “hERG current change (%, negative = inhibition) at 10uM” value is -1.78%.

With `O=C(NC1CCN(C(=S)NCc2ccco2)CC1)c1cccc(F)c1`, the “hERG current change (%, negative = inhibition) at 10uM” value worked out at -47.1%.

For `CNC(=O)CSc1nnnn1-c1ccc(C)cc1C`, the “hERG current change (%, negative = inhibition) at 10uM” value was found to be 7.63%.

For the molecule `CC(=O)Oc1ccc2oc(C)c(C(=O)N3CCOCC3)c2c1`, the “hERG current change (%, negative = inhibition) at 10uM” value amounted to -8.91%.

In the case of `Cc1cccc(C)c1NC(=O)N1CCCC1C(=O)Nc1ccc(-n2cnnn2)cc1` (stereo not drawn), the “hERG current change (%, negative = inhibition) at 10uM” value turned out to be -35.8%.

For `CCN(CC)S(=O)(=O)c1ccc2c(c1)c(=O)c(C(=O)NCCN(C)CCc1ccccc1)cn2C`, the “hERG current change (%, negative = inhibition) at 10uM” value is listed as -67.1%.

Consider `S=C(NCCN1CCOCC1)Nc1ccc(Br)cc1`, for which the “hERG current change (%, negative = inhibition) at 10uM” value was 5.71%.

As for `CC(=O)c1ccc(NC(=O)COC(=O)c2ccccc2Sc2ccccc2C#N)cc1`, the “hERG current change (%, negative = inhibition) at 10uM” value worked out at 18%.

Take `COc1ccc(CN2CCOCCOCCN(Cc3ccc(OC)cc3)CCOCCOCC2)cc1`: the “hERG current change (%, negative = inhibition) at 10uM” value is reported as -77.3%.

In the case of `CC(C)c1[nH]nc2c1C1(CCN(Cc3ccccc3)CC1)C(C#N)=C(N)O2`, the “hERG current change (%, negative = inhibition) at 10uM” value is -25.5%.

Take `O=C(O)/C(=C\c1cccs1)c1ccccc1`: the “hERG current change (%, negative = inhibition) at 10uM” value turned out to be 0.00478%.

With `CCN(CC)C(=O)C1CCN(S(=O)(=O)c2ccc(-n3cnnn3)cc2)CC1`, the “hERG current change (%, negative = inhibition) at 10uM” value was -30%.

In the case of `COc1ccc(C(=O)C2CCCN(C/C=C/c3ccccc3OC)C2)c(OC)c1` (stereo not drawn), the “hERG current change (%, negative = inhibition) at 10uM” value is on record as -77.5%.

Turning to `CC1CN(C(=O)CCC(=O)NCc2ccc(Cl)cc2)c2ccccc2O1` (stereo not drawn), the “hERG current change (%, negative = inhibition) at 10uM” value was -53.6%.

Consider `N/C(=N\OC(=O)CCCc1ccccc1)c1cccc([N+](=O)[O-])c1`, for which the “hERG current change (%, negative = inhibition) at 10uM” value came out at -3.9%.

In the case of `CC(=O)N1c2ccc(S(=O)(=O)N3CCC(C(=O)Nc4cc(C)cc(C)c4)CC3)cc2CC1C` (stereo not drawn), the “hERG current change (%, negative = inhibition) at 10uM” value was 2%.

With `CN(C)C(=O)N1CCC(C(=O)N2CCCC(C(=O)c3cccc4ccccc34)C2)CC1` (stereo not drawn), the “hERG current change (%, negative = inhibition) at 10uM” value is -33.8%.

On to `CCOC(=O)c1cnc2c(C)cc(Cl)cc2c1NCCCN1CCOCC1`, for which the “hERG current change (%, negative = inhibition) at 10uM” value is recorded as 1.44%.

As to `CCOC(=O)C1(CCOc2ccccc2)CCN(Cc2nccn2CC)CC1`, the “hERG current change (%, negative = inhibition) at 10uM” value was -58.2%.

As for `Cc1ccc(OCCC(=O)Nc2ccc(C)c(F)c2)cc1`, the “hERG current change (%, negative = inhibition) at 10uM” value is given as -50.6%.

In the case of `CCOC(=O)c1ccc(S(=O)(=O)N2CCC(C(=O)NCc3ccccc3OC)CC2)cc1`, the “hERG current change (%, negative = inhibition) at 10uM” value is listed as -22.5%.

Consider `CCCN1CCC(=O)N(CCSc2ccc(OC)cc2)CC1`, for which the “hERG current change (%, negative = inhibition) at 10uM” value is reported as -45.4%.

For the molecule `O=C(O)c1ccc(NC(=O)C2CCCCC2)cc1`, the “hERG current change (%, negative = inhibition) at 10uM” value is -7.8%.

Regarding `CC(=O)Nc1ccc(S(=O)(=O)Oc2ccc(C(=S)N3CCCCC3)cc2)cc1`, the “hERG current change (%, negative = inhibition) at 10uM” value is given as -16.6%.

In the case of `O=C(COC(=O)Cc1cccc(C(F)(F)F)c1)NCC1CCCO1` (stereo not drawn), the “hERG current change (%, negative = inhibition) at 10uM” value was 1.46%.

Turning to `CN(C)CCCN(C(=O)c1ccc2c(c1)OCCO2)c1nc2ccc(Cl)cc2s1.Cl`, the “hERG current change (%, negative = inhibition) at 10uM” value was -39.9%.

With `OCC1(Cc2ccccc2)CCN(C2CCN(c3ccc(F)c(F)c3)CC2)CC1`, the “hERG current change (%, negative = inhibition) at 10uM” value is given as -112%.

For the molecule `CC(OC(=O)c1snc(C(=O)NC2CCCCC2)c1N)C(=O)NC1CCCCC1` (stereo not drawn), the “hERG current change (%, negative = inhibition) at 10uM” value was -3.99%.

Turning to `COc1ccc(/C=C(/NC(=O)c2ccccc2)C(=O)N2CCCCC2)cc1`, the “hERG current change (%, negative = inhibition) at 10uM” value came to -1.39%.

In the case of `Cc1c(C(c2ccc(F)cc2)c2c(O)c3ccccc3oc2=O)c(=O)n(-c2ccccc2)n1C` (stereo not drawn), the “hERG current change (%, negative = inhibition) at 10uM” value was found to be -20.9%.

As to `Cc1c(CN2CCC(CO)(CCOc3ccccc3)CC2)[nH]c2c(Cl)cccc12`, the “hERG current change (%, negative = inhibition) at 10uM” value is on record as -60.5%.

Regarding `CCOC(=O)C1(Cc2ccccc2)CCN(Cc2ccc(C)s2)CC1`, the “hERG current change (%, negative = inhibition) at 10uM” value came to -46%.

As for `Cc1ccccc1N(CC(=O)NCc1ccco1)C(=O)CNS(=O)(=O)c1ccc(F)cc1`, the “hERG current change (%, negative = inhibition) at 10uM” value is recorded as -16%.

For `O=C(CSc1ccc2nnc(-c3cccs3)n2n1)N1CCCC1`, the “hERG current change (%, negative = inhibition) at 10uM” value is listed as -43.4%.

For `COc1cccc(CNCC(O)COc2ccc(C(=O)c3ccccc3)cc2)c1` (stereo not drawn), the “hERG current change (%, negative = inhibition) at 10uM” value stood at -34.7%.

On to `COc1ccc(C(=O)Nc2ccc(NC(=O)c3ccccc3)cc2)cc1S(=O)(=O)N1CCOCC1`, for which the “hERG current change (%, negative = inhibition) at 10uM” value worked out at 16.6%.

For `O=C(c1ccco1)N1CCN(C(c2ccc(Cl)cc2)c2nnnn2Cc2ccccc2)CC1` (stereo not drawn), the “hERG current change (%, negative = inhibition) at 10uM” value was -68.2%.
